What all share (assay): NCI-60 one-dose screen, 48 h (100 = growth as untreated, 0 = no growth, -100 = all killed)
In one test the test system is A549/ATCC NSCLC. The conditions noted are these: 10 µM unless noted.
The test system of the next test is K-562 leukemia. Conditions: 10 µM unless noted.
In a further test the test system is SF-295 CNS. The conditions noted are these: 10 µM unless noted.
The test system of another test is SF-539 CNS. The conditions noted are these: 10 µM unless noted.
For another test, the system named is UACC-257 melanoma. Conditions: 10 µM unless noted.
A further test deals with HCT-15 colon. The conditions noted are these: 10 µM.
The test system of a further test is HT29 colon. The conditions noted are these: 10 µM unless noted.
The next test has as its system SNB-75 CNS. Conditions: 10 µM unless noted.
Another test has as its system PC-3 prostate. The conditions noted are these: 10 µM unless noted.
For a further test, the system named is SK-MEL-5 melanoma. The conditions noted are these: 10 µM unless noted.
A further test relates to SK-MEL-2 melanoma. Conditions: 10 µM unless noted.
The next test has as its system A498 renal. Conditions: 10 µM unless noted.
For another test, the system named is HL-60(TB) leukemia. The conditions noted are these: 10 µM unless noted.
The test system of another test is OVCAR-8 ovarian. Conditions: 10 µM unless noted.
The test system of another test is OVCAR-4 ovarian. The conditions noted are these: 10 µM unless noted.
The test system of another test is IGROV1 ovarian. Conditions: 10 µM.
A further test has as its system HS 578T breast. Conditions: 10 µM unless noted.
A further test has as its system T-47D breast. Conditions: 10 µM unless noted.
For a further test, the system named is HCC-2998 colon. The conditions noted are these: 10 µM unless noted.
Another test deals with ACHN renal. Conditions: 10 µM unless noted.

Each structure is given as a SMILES string. About 83,000 compounds went through this panel and 20% of them were active in at least one assay; those are over-represented in the sample as a whole.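 Assay: single dose, 48 h. Readout: percent growth (0 = no net growth; negative = cell death). Active: <10.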 Unmarked numbers belong to inactive results. Active and inactive are the calls of the source.

Consider `CC(C)(NC(=O)c1nn(CCCCCF)c2ccccc12)c1ccccc1`, for which the growth in the test on A549/ATCC NSCLC was 76.4%; in the test with K-562 leukemia, 89.8%; in the test on SF-295 CNS, 101%; in the test on SF-539 CNS, 100%; with UACC-257 melanoma it was 77%; in the test on HCT-15 colon, 96.3%. For the same compound, the growth was 81.9% in the test on HT29 colon; 88.5% with SNB-75 CNS; 65% in the test on PC-3 prostate; 90.3% with SK-MEL-5 melanoma; 87% in the test with SK-MEL-2 melanoma; 94.8% in the test with A498 renal. The growth in the test on HL-60(TB) leukemia is 88.3%; in the test with OVCAR-8 ovarian, 83.5%; with OVCAR-4 ovarian, 88.5%; in the test on IGROV1 ovarian, 101%; with HS 578T breast, 96.6%; in the test with T-47D breast, 75.4%. Moreover, the growth in the test with HCC-2998 colon was 105%.
For `COc1ccccc1N1CCN(CCc2c[nH]c3cc4c(cc23)OCO4)CC1`, the growth in the test on K-562 leukemia was 76.3%; with SF-295 CNS, 41%; with SF-539 CNS, 77.8%; in the test on UACC-257 melanoma it was 56.7%; in the test with HCT-15 colon, 68%; in the test with HT29 colon it was 44.2%. The growth in the test with SNB-75 CNS was 91.6%; with PC-3 prostate it was 58.4%; with SK-MEL-5 melanoma, 74.8%; with SK-MEL-2 melanoma, 57.6%; in the test on ACHN renal, 77.7%; in the test with A498 renal it was 108%. Moreover, the growth is 64.8% with HL-60(TB) leukemia; 88.4% in the test on OVCAR-8 ovarian; 99.2% in the test on OVCAR-4 ovarian; -33.9% (active) in the test on IGROV1 ovarian; 69.5% with HS 578T breast; 83.1% in the test on T-47D breast. Also, the growth in the test with HCC-2998 colon is 92.6%.
On to `CCN(CC)CCOc1c(C(C)C)cccc1C(C)C`, for which the growth with A549/ATCC NSCLC was 89.5%; in the test with K-562 leukemia it was 111%; in the test with SF-295 CNS it was 93.8%; in the test with SF-539 CNS, 116%; with UACC-257 melanoma it was 94.8%; in the test with HCT-15 colon, 98.4%. Besides, the growth in the test on HT29 colon was 95.4%; in the test with SNB-75 CNS, 84.8%; in the test with PC-3 prostate, 101%; with SK-MEL-5 melanoma, 101%; in the test on SK-MEL-2 melanoma it was 96.9%; in the test with ACHN renal, 97.4%. Further, the growth in the test with A498 renal is 82.1%; in the test on HL-60(TB) leukemia, 107%; in the test on OVCAR-8 ovarian, 100%; in the test with OVCAR-4 ovarian it was 99.3%; in the test with IGROV1 ovarian it was 101%; in the test on HS 578T breast, 110%. Besides, the growth is 85.1% in the test on T-47D breast and 102% in the test on HCC-2998 colon.

The values are drawn from PubChem BioAssay (NCI).
